The values below come from PubChem BioAssay (NCI).

SMILES strings stand for the structures. About 83,000 compounds went through this panel and 20% of them were active in at least one assay; those are over-represented in the sample as a whole.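 Cell lines were cultured in 96-well plates, exposed to a single compound concentration, and assessed for percent growth 48 hours later.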 Unmarked numbers belong to inactive results. Active and inactive are the calls of the source. The calls were made as follows: active = growth percent below 10; inactive = the rest.

This experiment relates to HOP-92 NSCLC. Put plainly: NCI-60 one-dose screen, 48 h (100 = growth as untreated, 0 = no growth, -100 = all killed). The note with it: 10 µM unless noted.
For `COc1ccc(-c2cc(NC(=O)Nc3ccc4ncsc4c3)no2)cc1`, the growth is 105%.

For the molecule `O=[N+]([O-])c1ccccc1/C=N\NC(=S)N/N=C/c1ccccc1[N+](=O)[O-]`, the growth is 53.7%.

Consider `O=C1c2cc3c(cc2-c2c1c1ccc(F)cc1c(=O)n2C[C@H](O)[C@H](O)[C@H](O)CO)OCO3`, for which the growth was -7.34% (active).

Take `Cc1ccc2c(C(C[N+](=O)[O-])c3ccccc3F)c(-c3ccccc3)[nH]c2c1` (stereo not drawn): the growth is 45.8%.

Consider `COc1ccc(CCNc2nc(SC)nc(-c3cccc([N+](=O)[O-])c3)c2C#N)cc1OC`, for which the growth was 75.8%.

As to `O=C(CCN1C(=O)/C(=C/c2ccc(Cl)cc2)SC1=S)NCCCN1CCOCC1`, the growth was 102%.

In the case of `Cc1nn(-c2cc(=O)[nH]c3ccc(Cl)cc23)c(N)c1C#N`, the growth is 104%.

With `COC[C@H](C)n1c(C2CCOCC2)nc2cnc3cc(-c4c(C)noc4C)c(OC)cc3c21`, the growth is 37.1%.

For the molecule `COc1cc(C(=O)Oc2ccccc2OC(=O)c2cc(OC)c(OC)c(OC)c2)cc(OC)c1OC`, the growth is 83.4%.

`COc1ccc(/C=C\c2cc(OC)c(OC)c(OC)c2)cc1OCC(=O)Nc1ccc2nc(C)sc2c1`: the growth was 52%.

For the molecule `COc1cc2c(cc1O)CC[C@@H]1[C@@H]2CC[C@]2(C)[C@@H](OCCCN(C)C)CC[C@@H]12`, the growth is -18.2% (active).

On to `CC(=O)Oc1ccc(Cl)cc1CN(C(C)=O)C1CCCCC1`, for which the growth was 83.4%.

As to `O=C(/C=C/c1cccc([N+](=O)[O-])c1)c1ccc(O)c(CN2CCN(c3cc4c(cc3F)c(=O)c(C(=O)O)cn4C3CC3)CC2)c1`, the growth is 59%.
